In PubChem BioAssay (EPA / NIEHS) one finds outcome and AC50 data, which are given here for 3 molecules.

Active and inactive are the calls of the source. Rule for the calls: active = hit-call score of the fitted dose curve at least 0.9, where 1 is the maximum; inactive = score below 0.9.

Details in all cases: mRNA level, 48 h; actives raise or lower the signal
Read-out in assay [1]: Apoptosis regulator Bcl-2 (Homo sapiens) (UniProt P10415)
The experiment in a line: LTEA_HepaRG_BCL2: Life Technologies and Expression Analysis (LTEA) Assay for Bcl-2 gene using HepaRG (AID 2283475). In outline: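 Each chemical was tested in duplicate on HepaRG cultures held in serum-free induction medium for 48 h, highest concentration 100 uM with half-log dilutions. Transcript levels came from multiplexed qRT-PCR, normalised to housekeeping genes; activity was scored in either direction relative to DMSO.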

Read-out in another assay: Caspase-3 (Homo sapiens) (UniProt P42574)
The assay can be described thus: LTEA_HepaRG_CASP3: Life Technologies and Expression Analysis (LTEA) Assay for cysteine-aspartic acid protease (CASP3) using HepaRG (AID 2283477). In outline:
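Differentiated human HepaRG cells in serum-free induction medium were exposed 48 h to 8-point half-log concentrations from 100 uM (0.5% DMSO vehicle). CASP3 mRNA was measured by qRT-PCR, normalised to ACTB, GAPDH and POLR2A, with bidirectional fitting against DMSO.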

Read-out in assay [2]: Cytochrome P450 (CYP24A1), CYP24A1 (gene 1591)
The experiment in a line: LTEA_HepaRG_CYP24A1: Life Technologies and Expression Analysis (LTEA) Assay for Cytochrome P450 (CYP24A1) using HepaRG (AID 2283478). The gist of the method:
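Differentiated HepaRG cells, pre-cultured 48 h, were exposed in duplicate for 48 h in serum-free induction medium to 8 half-log concentrations (top 100 uM, 0.5% DMSO). CYP24A1 mRNA was quantified by TaqMan qRT-PCR, normalized to ACTB/GAPDH/POLR2A, fitted bidirectionally versus DMSO.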

Read-out in assay [3]: Cytochrome P450 (CYP1A2), CYP1A2 (gene 1544)
The experiment in a line: LTEA_HepaRG_CYP1A2: Life Technologies and Expression Analysis (LTEA) Assay for Cytochrome P450 (CYP1A2) using HepaRG (AID 2283479). The gist of the method: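 Differentiated human HepaRG cells in serum-free induction medium were exposed in duplicate for 48 h to 8-point half-log concentrations up to 100 uM in 0.5% DMSO. CYP1A2 mRNA measured by qRT-PCR, normalized to ACTB, GAPDH, POLR2A; bidirectional fit vs DMSO.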

Read-out in assay [4]: cysteine-aspartic acid protease (CASP8), CASP8 (gene 841)
The assay can be described thus: LTEA_HepaRG_CASP8: Life Technologies and Expression Analysis (LTEA) Assay for cysteine-aspartic acid protease (CASP8) using HepaRG (AID 2283480). In outline:
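qRT-PCR readout of CASP8 mRNA, normalized to three housekeeping genes, after 48 h chemical exposure of HepaRG cells; 8-point half-log series, top 100 uM, 0.5% DMSO vehicle. Bidirectional curve fitting against DMSO baseline.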

Read-out in assay [5]: Cytochrome P450 (CYP2B6), CYP2B6 (gene 1555)
The experiment in a line: LTEA_HepaRG_CYP2B6: Life Technologies and Expression Analysis (LTEA) Assay for Cytochrome P450 (CYP2B6) using HepaRG (AID 2283481). The gist of the method: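 Differentiated HepaRG cells, serum-free induction medium, exposed 48 h in duplicate to 8-point half-log concentrations from 100 uM in 0.5% DMSO. CYP2B6 mRNA by qRT-PCR, normalized to ACTB, GAPDH, POLR2A; bidirectional fit versus DMSO.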

Read-out in assay [6]: Cytochrome P450 2C19 (Homo sapiens) (UniProt P33261)
The experiment in a line: LTEA_HepaRG_CYP2C19: Life Technologies and Expression Analysis (LTEA) Assay for CYP2C19 using HepaRG (AID 2283482). The gist of the method:
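Differentiated human HepaRG cells were exposed for 48 h in serum-free induction medium to 8 concentrations (top 100 uM, half-log steps, 0.5% DMSO). CYP2C19 mRNA was measured by qRT-PCR, normalized to ACTB/GAPDH/POLR2A, and fitted bidirectionally against DMSO.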

Read-out in the next assay: CYP2C8 (gene 1558)
The experiment in a line: LTEA_HepaRG_CYP2C8: Life Technologies and Expression Analysis (LTEA) Assay for CYP2C8 using HepaRG (AID 2283483). The gist of the method:
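HepaRG (human liver line), 48 h chemical exposure, 8-pt half-log series from 100 uM, 0.5% DMSO vehicle. Readout: CYP2C8 transcript by qRT-PCR, housekeeping-normalized. Bidirectional fit vs DMSO baseline.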

Read-out in another assay: CYP2C9 (gene 1559)
The experiment in a line: LTEA_HepaRG_CYP2C9: Life Technologies and Expression Analysis (LTEA) Assay for CYP2C9 using HepaRG (AID 2283484). In outline: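 HepaRG, 48 h dosing, 8-pt half-log series, top 100 uM, 0.5% DMSO vehicle. Read-out: CYP2C9 transcript by TaqMan qRT-PCR, housekeeping-normalized (ACTB/GAPDH/POLR2A). Gain or loss fitted vs DMSO baseline.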

Read-out in another assay: CYP2E1 (gene 1571)
The experiment in a line: LTEA_HepaRG_CYP2E1: Life Technologies and Expression Analysis (LTEA) Assay for CYP2E1 using HepaRG (AID 2283485). The gist of the method:
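Assay uses 48 h exposure of HepaRG hepatic cells, eight concentrations to 100 uM. Expression of CYP2E1 is quantified by TaqMan qRT-PCR with ACTB, GAPDH and POLR2A normalization; curves fitted in both directions relative to vehicle.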

Read-out in another assay: CYP4A11 (gene 1579)
The experiment in a line: LTEA_HepaRG_CYP4A11: Life Technologies and Expression Analysis (LTEA) Assay for CYP4A11 using HepaRG (AID 2283486). The gist of the method:
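Differentiated HepaRG cells, serum-free induction medium, exposed 48 h in duplicate to 8-point half-log series from 100 uM in 0.5% DMSO. CYP4A11 mRNA measured by qRT-PCR, normalized to ACTB, GAPDH, POLR2A; bidirectional fit versus DMSO.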

Read-out in assay [7]: Cytochrome P450 3A4 (Homo sapiens) (UniProt P08684)
The assay can be described thus: LTEA_HepaRG_CYP3A4: Life Technologies and Expression Analysis (LTEA) Assay for CYP3A4 using HepaRG (AID 2283487). The gist of the method:
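HepaRG, 48 h exposure, 8-pt CRC from 100 uM (half-log), 0.5% DMSO, duplicates; serum-free induction medium. Readout: CYP3A4 mRNA, qRT-PCR, ACTB/GAPDH/POLR2A normalization. Bidirectional fit vs DMSO.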

Read-out in assay [8]: DNA damage-inducible transcript 3 (DDIT3), DDIT3 (gene 1649)
The assay can be described thus: LTEA_HepaRG_DDIT3: Life Technologies and Expression Analysis (LTEA) Assay for DNA damage-inducible transcript 3 (DDIT3) using HepaRG (AID 2283488). The gist of the method: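 Eight-point concentration-response (100 uM highest, half-log dilutions) in HepaRG, 48 h, duplicate wells. Endpoint: qRT-PCR mRNA, normalized (ACTB, GAPDH, POLR2A), bidirectional fitting with DMSO as baseline.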

Read-out in assay [9]: Pro-epidermal growth factor (Homo sapiens) (UniProt P01133)
The experiment in a line: LTEA_HepaRG_EGF: Life Technologies and Expression Analysis (LTEA) Assay for Epidermal growth factor (EGF) using HepaRG (AID 2283489). In outline: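 Differentiated human HepaRG cells, plated 48 h then switched to serum-free induction medium, were exposed for 48 h to test chemicals (8-point half-log series, top 100 uM, 0.5% DMSO). EGF mRNA was quantified by qRT-PCR, normalized to ACTB, GAPDH, POLR2A.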

Read-out in assay [10]: Early growth response protein 1 (EGR1) transcription factor, EGR1 (gene 1958)
The assay can be described thus: LTEA_HepaRG_EGR1: Life Technologies and Expression Analysis (LTEA) Assay for Early growth response protein 1 (EGR1) transcription factor using HepaRG (AID 2283490). The gist of the method: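 HepaRG, 48 h exposure, 8-pt half-log series from 100 uM, 0.5% DMSO vehicle; EGR1 transcript by TaqMan qRT-PCR (Fluidigm array), housekeeping-normalized; bidirectional fit relative to DMSO baseline.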

Read-out in assay [11]: Ezrin (EZR), EZR (gene 7430)
The experiment in a line: LTEA_HepaRG_EZR: Life Technologies and Expression Analysis (LTEA) Assay for Ezrin (EZR) using HepaRG (AID 2283491). In outline:
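Read-out is EZR transcript level by qRT-PCR, normalized to three housekeeping genes and fitted bidirectionally against the DMSO control. Human HepaRG cells received test chemicals for 48 h at eight half-log concentrations up to 100 uM in 0.5% DMSO.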

Read-out in another assay: CYP3A5 (gene 1577)
The experiment in a line: LTEA_HepaRG_CYP3A5: Life Technologies and Expression Analysis (LTEA) Assay for CYP3A5 using HepaRG (AID 2283493). In outline:
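Readout was CYP3A5 mRNA by qRT-PCR. HepaRG cultures were exposed for 48 h in serum-free induction medium to chemicals at up to 100 uM, and responses were fitted in both directions relative to DMSO vehicle.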

Read-out in assay [12]: Fatty Acid-Binding Protein 1 (FABP1), FABP1 (gene 2168)
The assay can be described thus: LTEA_HepaRG_FABP1: Life Technologies and Expression Analysis (LTEA) Assay for Fatty Acid-Binding Protein 1 (FABP1) using HepaRG (AID 2283494). In outline: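 qRT-PCR readout of FABP1 transcript (normalized to three housekeeping genes) after 48 h chemical exposure of HepaRG cells; eight concentrations, half-log steps, max 100 uM, 0.5% DMSO vehicle; gain or loss fitted relative to DMSO baseline.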

Apoptosis regulator Bcl-2 (Homo sapiens), sequence (P10415 whole entry, looked up): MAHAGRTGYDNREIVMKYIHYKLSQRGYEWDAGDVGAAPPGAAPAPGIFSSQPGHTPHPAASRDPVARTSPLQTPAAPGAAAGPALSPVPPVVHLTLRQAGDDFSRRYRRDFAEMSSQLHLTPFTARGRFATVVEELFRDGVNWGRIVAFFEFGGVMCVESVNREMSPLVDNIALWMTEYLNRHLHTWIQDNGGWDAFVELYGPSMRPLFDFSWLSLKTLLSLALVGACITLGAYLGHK
Caspase-3 (Homo sapiens), sequence (P42574 whole entry, looked up): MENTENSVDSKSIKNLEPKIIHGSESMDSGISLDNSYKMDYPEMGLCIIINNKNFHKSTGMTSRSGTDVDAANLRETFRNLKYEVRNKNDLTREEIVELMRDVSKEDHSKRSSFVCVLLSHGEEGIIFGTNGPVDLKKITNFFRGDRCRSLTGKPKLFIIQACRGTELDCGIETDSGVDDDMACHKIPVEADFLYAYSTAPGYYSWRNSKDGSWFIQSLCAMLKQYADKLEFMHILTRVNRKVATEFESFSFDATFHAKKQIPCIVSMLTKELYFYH
Cytochrome P450 3A4 (Homo sapiens), sequence (P08684 whole entry, looked up): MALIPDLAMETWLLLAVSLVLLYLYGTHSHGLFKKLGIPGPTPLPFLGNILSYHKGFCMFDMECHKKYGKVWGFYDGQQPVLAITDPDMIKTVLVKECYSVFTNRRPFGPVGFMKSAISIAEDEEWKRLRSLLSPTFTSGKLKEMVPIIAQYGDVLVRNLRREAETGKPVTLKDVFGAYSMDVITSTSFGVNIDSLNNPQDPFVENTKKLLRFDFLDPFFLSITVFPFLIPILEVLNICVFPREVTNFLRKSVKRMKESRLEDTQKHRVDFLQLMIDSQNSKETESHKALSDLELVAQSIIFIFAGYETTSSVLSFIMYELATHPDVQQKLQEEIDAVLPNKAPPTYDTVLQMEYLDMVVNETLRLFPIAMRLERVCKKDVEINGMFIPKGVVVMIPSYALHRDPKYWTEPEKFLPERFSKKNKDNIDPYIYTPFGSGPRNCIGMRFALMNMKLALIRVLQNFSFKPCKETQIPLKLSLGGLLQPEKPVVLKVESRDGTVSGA
Cytochrome P450 2C19 (Homo sapiens), sequence (P33261 whole entry, looked up): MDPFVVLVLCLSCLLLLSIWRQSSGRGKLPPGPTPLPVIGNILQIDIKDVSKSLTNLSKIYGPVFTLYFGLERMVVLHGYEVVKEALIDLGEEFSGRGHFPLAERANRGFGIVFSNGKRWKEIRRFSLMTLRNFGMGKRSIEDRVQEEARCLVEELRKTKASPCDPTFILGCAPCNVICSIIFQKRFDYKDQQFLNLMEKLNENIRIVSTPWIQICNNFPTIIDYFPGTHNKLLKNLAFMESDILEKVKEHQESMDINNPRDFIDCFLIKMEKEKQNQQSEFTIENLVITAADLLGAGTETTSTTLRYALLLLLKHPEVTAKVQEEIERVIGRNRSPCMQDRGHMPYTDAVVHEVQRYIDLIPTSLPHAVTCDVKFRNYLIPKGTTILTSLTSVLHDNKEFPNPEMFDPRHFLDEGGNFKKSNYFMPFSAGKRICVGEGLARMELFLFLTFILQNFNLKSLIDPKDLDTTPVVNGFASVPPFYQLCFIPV

With `CCCCC(CC)COC(=O)CCCCC(=O)OCc1ccccc1` (configuration not stated), the call (in assay [1]; with Caspase-3 (Homo sapiens); in assay [2]; in assay [3]; in [4]; in [5]) was inactive. Further, the outcome (in [6]; in the assay with CYP2C8 (gene 1558); with CYP2C9 (gene 1559); with CYP2E1 (gene 1571); in the assay with CYP4A11 (gene 1579); in assay [7]) was inactive. Besides, the outcome (in [8]; in assay [9]; in assay [10]; in [11]; in the assay with CYP3A5 (gene 1577); in assay [12]) was inactive.
As for `OC1CCC(C2CCCCC2)CC1` (configuration not stated), the molecule was called inactive (in assay [1]; with Caspase-3 (Homo sapiens); in assay [2]; in [3]; in assay [4]; in assay [5]). Besides, the result (in [6]; with CYP2C8 (gene 1558); with CYP2C9 (gene 1559); in the assay with CYP2E1 (gene 1571); with CYP4A11 (gene 1579); in assay [7]) was inactive. The result (in assay [8]; in assay [9]; in assay [10]; in assay [11]; with CYP3A5 (gene 1577); in assay [12]) was inactive.
`CCc1ccc(CCOc2ccc(CC3SC(=O)NC3=O)cc2)nc1` (configuration not stated): the AC50 in assay [1] was 72.6 µM (active); in assay [3], 31.6 µM (active); in [5] it was 92.5 µM (active); with CYP2C8 (gene 1558), 88.4 µM (active); with CYP2C9 (gene 1559) it was 77.6 µM (active); in the assay with CYP2E1 (gene 1571) it was 48.5 µM (active). The AC50 is 85.9 µM (active) in the assay with CYP4A11 (gene 1579); 91.3 µM (active) in assay [8]; 15.1 µM (active) in assay [10]; 15.9 µM (active) in [11]; 88.3 µM (active) in assay [12]. For the same molecule, the outcome (with Caspase-3 (Homo sapiens); in assay [2]; in [4]; in [9]; with CYP3A5 (gene 1577)) was inactive.
